Experimental findings from ChEMBL document CHEMBL2218924, “A broad activity screen in support of a chemogenomic map for kinase signalling research and drug discovery” (Biochem J, 2013) are described below.

Usually residual activity stands for the signal under treatment as a percentage of the control signal.

Molecules are shown by their SMILES.

Sequence of Death-associated protein kinase 1 (Homo sapiens) (P53355 whole entry, looked up): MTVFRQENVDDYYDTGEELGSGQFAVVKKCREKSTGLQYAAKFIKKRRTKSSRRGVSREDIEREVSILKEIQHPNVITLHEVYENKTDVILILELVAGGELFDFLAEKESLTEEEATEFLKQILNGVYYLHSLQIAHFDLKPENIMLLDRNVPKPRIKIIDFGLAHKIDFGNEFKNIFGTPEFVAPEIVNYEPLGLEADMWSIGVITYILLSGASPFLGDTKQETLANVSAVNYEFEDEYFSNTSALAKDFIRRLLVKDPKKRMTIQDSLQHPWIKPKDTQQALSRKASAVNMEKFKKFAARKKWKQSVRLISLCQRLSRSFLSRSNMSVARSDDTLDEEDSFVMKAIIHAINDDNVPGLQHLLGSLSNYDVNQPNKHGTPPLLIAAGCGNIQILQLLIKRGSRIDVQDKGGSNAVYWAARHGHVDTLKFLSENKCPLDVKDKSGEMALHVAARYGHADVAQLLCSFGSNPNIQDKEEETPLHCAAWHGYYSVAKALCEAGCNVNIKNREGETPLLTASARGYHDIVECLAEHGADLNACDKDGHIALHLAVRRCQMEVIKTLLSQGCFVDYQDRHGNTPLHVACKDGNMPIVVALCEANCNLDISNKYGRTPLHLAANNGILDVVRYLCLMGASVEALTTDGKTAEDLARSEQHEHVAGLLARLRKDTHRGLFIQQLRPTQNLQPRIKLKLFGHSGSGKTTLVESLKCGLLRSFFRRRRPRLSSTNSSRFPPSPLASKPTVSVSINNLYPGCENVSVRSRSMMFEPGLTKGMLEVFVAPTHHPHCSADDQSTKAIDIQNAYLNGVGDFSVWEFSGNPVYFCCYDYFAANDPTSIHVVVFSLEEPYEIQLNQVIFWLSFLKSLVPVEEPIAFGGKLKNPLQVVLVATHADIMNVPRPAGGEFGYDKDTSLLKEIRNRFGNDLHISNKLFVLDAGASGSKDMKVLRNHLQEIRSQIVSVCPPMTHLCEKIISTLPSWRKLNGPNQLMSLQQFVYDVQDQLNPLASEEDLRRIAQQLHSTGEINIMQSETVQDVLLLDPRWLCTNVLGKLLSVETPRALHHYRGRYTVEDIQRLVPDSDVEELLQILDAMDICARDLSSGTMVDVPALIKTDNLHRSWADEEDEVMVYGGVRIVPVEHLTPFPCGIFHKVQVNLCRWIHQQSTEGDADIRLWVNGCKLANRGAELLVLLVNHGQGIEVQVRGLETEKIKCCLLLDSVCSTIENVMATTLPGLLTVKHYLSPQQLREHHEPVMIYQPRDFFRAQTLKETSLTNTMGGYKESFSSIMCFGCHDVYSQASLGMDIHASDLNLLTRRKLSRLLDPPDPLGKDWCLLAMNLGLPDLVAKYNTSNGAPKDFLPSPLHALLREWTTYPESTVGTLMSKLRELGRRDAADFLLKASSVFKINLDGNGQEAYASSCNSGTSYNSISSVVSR

The assay concerns the target Death-associated protein kinase 1 (Homo sapiens) (UniProt P53355). To be noted: at 1 µM.
On to `O=C1C(Cl)=C(N2C(=O)CCC2=O)C(=O)c2ccccc21`, for which the residual activity was 91%.

As for `NC(=O)c1ccc2[nH]c(-c3ccc(Oc4ccc(Cl)cc4)cc3)nc2c1`, the residual activity was found to be 93%.

For `COc1ccc(-c2cnc3c(-c4ccsc4)cnn3c2)cc1`, the residual activity was found to be 97%.

`CCN(CC)CCCCN1c2ccccc2Oc2ccc(Cl)cc21`: the residual activity is 107%.

In the case of `COc1cc2nccc(Oc3ccc(NC(=S)NC(=O)c4ccccc4C)cc3)c2cc1OC`, the residual activity was determined as 81%.

For `O=C1c2ccccc2-[n+]2ccc3c([nH]c4ccccc43)c21`, the residual activity turned out to be 86%.

`Nc1n[nH]c2nc3ccccc3nc12`: the residual activity amounted to 94%.

As to `Oc1n[nH]c2nnc(-c3c(-c4ccccc4)nn4ccccc34)cc12`, the residual activity stood at 52%.

With `O=C(c1ccccc1)c1ccc(N2CCOCC2)cc1O`, the residual activity worked out at 97%.

As to `O=c1cc(-c2cccc3c2Sc2ccccc2S3)oc(N2CCOCC2)c1`, the residual activity was determined as 91%.

Consider `Cc1nc2cc3nc(-c4cccs4)cnc3cc2n1C`, for which the residual activity turned out to be 94%.

For the compound `CC(C)N(CCC(=O)c1ccc2ccccc2c1)Cc1ccccc1`, the residual activity stood at 86%.

As for `COc1ccc(C(=O)Nc2sc3c(c2C(N)=O)CCCC3)cc1OC`, the residual activity was 93%.

As for `O=C1Nc2ccccc2/C1=C1/Nc2ccccc2/C1=N\OCCC(O)CO` (stereo unspecified), the residual activity was 81%.

`c1ccc(-c2n[nH]c3c2oc2ccccc23)cc1`: the residual activity is 94%.

Take `CC(C)(C)c1nc2c3ccc(F)cc3c3c(=O)[nH]ccc3c2[nH]1`: the residual activity was 8%.

As for `COc1cc2ncnc(Nc3ccc(NC(=O)c4ccccc4)cc3)c2cc1OC`, the residual activity was determined as 95%.

On to `c1ccc(-c2n[nH]cc2-c2ccnc3ccccc23)nc1`, for which the residual activity is 91%.

In the case of `O=C(Nc1nc2ccccc2n1CCN1CCOCC1)c1cccc([N+](=O)[O-])c1`, the residual activity was determined as 85%.

As for `Nc1ncnc2[nH]nc(Nc3ccc(F)cc3)c12`, the residual activity came to 102%.

With `O=C(CCCc1ccc(-c2ccccc2F)cc1)Nc1ccc(O)cc1`, the residual activity came out at 95%.

On to `O=C1NC(=O)c2c1c1c3ccccc3[nH]c1n1cncc21`, for which the residual activity turned out to be 57%.

As to `Oc1ccc(Nc2nc(-c3ccc(Cl)cc3)cs2)cc1`, the residual activity stood at 90%.

`CNc1cc2c(Nc3cccc(Br)c3)ncnc2cn1`: the residual activity was determined as 97%.

Turning to `O=c1c2ccccc2[nH]c(=S)n1CCN1CCC(=C(c2ccc(F)cc2)c2ccc(F)cc2)CC1`, the residual activity was 106%.

Regarding `COc1cc2nccc(Oc3ccc(NC(=O)Nc4cc(C)on4)c(Cl)c3)c2cc1OC`, the residual activity came to 105%.

For the compound `CCOc1cc2ncnc(Nc3cccc(Br)c3)c2cc1OCC`, the residual activity is 83%.

On to `Nc1n[nH]c2nnc(-c3c(-c4ccccc4)nn4ccccc34)cc12`, for which the residual activity was 83%.

Turning to `Oc1cccc(-c2nc(N3CCOCC3)c3oc4ncccc4c3n2)c1`, the residual activity was found to be 99%.

In the case of `O=Nc1c(-c2c(O)[nH]c3ccccc23)[nH]c2ccccc12`, the residual activity was determined as 91%.

In the case of `CSc1nc(-c2ccc(F)cc2)c(-c2ccnc(NC(C)c3ccccc3)c2)[nH]1` (stereo unspecified), the residual activity was 91%.
